# D1 antag: antagonists of human D1 dopamine receptor. P21728. HEK293 TREx D1 cells, calcium flux, dopamine EC80; active compounds read low. activity change, negative = inhibition, % at 10 µM. 3.2% of 360,000 active. AID 504652; in the data active means activity change below about -30%; further: on the % scale 0 is the no-effect control and ±100 the full control effect
# Target sequence (P21728 whole entry, looked up): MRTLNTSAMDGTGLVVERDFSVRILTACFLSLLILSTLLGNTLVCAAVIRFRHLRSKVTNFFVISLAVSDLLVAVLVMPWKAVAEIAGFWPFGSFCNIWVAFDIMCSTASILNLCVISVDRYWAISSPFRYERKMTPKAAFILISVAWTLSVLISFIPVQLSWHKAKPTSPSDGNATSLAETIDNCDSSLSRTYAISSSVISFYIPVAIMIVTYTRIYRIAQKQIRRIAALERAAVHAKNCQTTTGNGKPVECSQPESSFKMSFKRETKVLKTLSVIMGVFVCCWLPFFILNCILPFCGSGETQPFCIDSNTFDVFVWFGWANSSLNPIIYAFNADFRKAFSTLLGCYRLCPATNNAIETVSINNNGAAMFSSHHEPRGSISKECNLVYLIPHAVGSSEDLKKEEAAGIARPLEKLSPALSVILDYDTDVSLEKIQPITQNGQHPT
#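 Calcium flux readout: force-coupled, inducible Hek293 Trex D1 line, cells induced overnight at 30 C with tetracycline, dye-loaded 30–90 min at RT. Antagonism scored against EC80 dopamine challenge given 180 s after compound.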
# D1 potentiator: human D1 dopamine receptor positive modulation; AID 504651; 0.036% of 360,000 active; HEK293 TREx D1 cells, calcium flux, dopamine EC20 potentiation; potentiation, % at 10 µM; in the data active means potentiation above about 30%; further: 0% is about no effect
# TRHR PAM: TRH receptor (human) allosteric enhancement. TRHR cells, fluo-8 calcium fluorescence, EC20 TRH enhancement. enhancement, % at 2 µM. 0.66% of 360,000 active. AID 493056; in the data active means enhancement above about 30%; further: 0% is about no effect
#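 Enhancer read-out: after compound pinning and an initial kinetic agonist-mode read, an EC20 of TRH (10 nM final) was injected and fluo-8 calcium signal (Ex 480/Em 530) followed at 1 s/cycle for 100 cycles in TRHR-expressing cells.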
# D1 ag: agonists of human D1 dopamine receptor; HEK293 T-REx D1 cells, calcium flux, agonist mode; P21728; activation, % at 2 µM; AID 504660; 1% of 360,000 active; further: 0% is about no effect
#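 Tetracycline-induced HEK293 TREx D1 cells, force-coupled to calcium signalling, were dye-loaded with a no-wash calcium kit. Compound was pin-added after a 10 s baseline. Fluorescence was read kinetically at 1 cycle/s for 180 s, with calcium rises flagged as agonism.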
# Glioma ERSR ind: ER stress response induction in glioma | U87-MG GRP78 promoter luciferase reporter, 16 h | Potency, µM, inactives show at the top dose activation, usual class: activators | 0.02% of 420,000 active; active means well fitted activation curve with a large enough effect; further: potency means the concentration at half of the fitted maximal effect; series mostly up to about 76 µM; % of control where 0% means no effect; nearly all actives have a fitted effect of over 35% in size
#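 ERSR induction read as luciferase luminescence (Bright-Glo, 10 min at room temperature) in stably transfected human U87-MG glioma cells exposed to compounds for 16 h, using GRP78 as sensor.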
# TRHR agonist: activates the human TRH receptor; P34981; TRHR cells, calcium flux fluo-8, FDSS agonist mode; activation, % at 2 µM; 0.18% of 360,000 active; further: 0% is about no effect
#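 Agonist-mode FDSS calcium read (Ex 480/Em 530, 1 s cycles) in 1536-well TRHR cells with fluo-8 dye, after 10-cycle baseline and 23 nL compound addition; TRH at EC20 (10 nM final) added afterwards for the enhancer phase.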
# * hit, by the source's call; x = not tested or not shown. Shown are actives, neighbours in structure and some others; about 4% of the full set was active somewhere. Unless noted, no stated cut-off is given here; in the data, active means activation above about 30%; inactive means the rest.
SMILES,D1 antag,D1 potentiator,TRHR PAM,D1 ag,Glioma ERSR ind,TRHR agonist
CC(=O)N1C=Cc2c(c(C)c3c([nH]c4ccccc43)c2C)C1,10,-6,-1,58*,x,-2
O=C(NC1CC1)C1CCN(C2CCN(C(=O)Cc3ccc4c(c3)OCO4)CC2)CC1,1,-4,-1,3,-2%,0
CCOC(=O)C1=C(C)N(c2ccc(OCC)cc2)C(=O)/C1=C\c1ccco1,1,1,0,-1,-1%,1
O=C1c2ccccc2S(=O)(=O)N1CC1CC(c2ccccc2)=NO1 (configuration not stated),-34*,-6,-5,0,4%,-1
CC1Cc2cc(S(=O)(=O)NCc3ccccc3)ccc2N1C(=O)C1CC1 (configuration not stated),-25,-5,-7,12,6%,-1
O=C(Cc1cccs1)N1CCN(S(=O)(=O)c2ccccc2)CC1,0,-3,2,2,-4%,0
O=C(NCCc1ccccn1)c1cccc(S(=O)(=O)N2CCCCCC2)c1,1,-3,-3,0,-2%,0
CC1CCN(c2ccc3nnc(CCC(=O)Nc4cc(F)ccc4F)n3n2)CC1,-8,-8,1,3,-5%,-1
CC(=O)c1c(C)[nH]c(C(=O)Nc2cccc(C(F)(F)F)c2)c1C,-33*,-10,-11,14,-3%,0
CCc1ccc(C(=O)NNc2ccc(F)cc2F)cc1,-51*,-7,0,0,3%,0
CCCCCCC(C)n1cc(C(C)=O)c(=O)n(C)c1=O (configuration not stated),-15,-9,-3,9,-4%,-1
Cc1cc2nn(-c3ccc(F)cc3)nc2cc1N,0,4,32*,2,-9%,-1
COCC1CCN(Cc2nc(-c3ccc4c(c3)OCO4)no2)C1 (configuration not stated),1,3,-10,2,9%,1
CCC1CCCCN1S(=O)(=O)c1ccc(NC(=O)c2ccncc2)cc1 (configuration not stated),-34*,-5,-2,18,-5%,0
COc1cc(C2CC(=O)NC3=C2C(=O)CC(C)(C)C3)cc(OC)c1O (configuration not stated),-11,-1,-1,1,-3%,0
CC(C)CC(=O)Nc1cccc(C(C)O)c1 (configuration not stated),-31*,-3,0,2,x,0
COc1cccc(C(c2sc3ncnn3c2O)N2CCN(C(=O)c3ccco3)CC2)c1 (configuration not stated),6,2,37*,1,-2%,-1
O=C(NC1CCCc2c1cnn2-c1ccc(F)cc1F)c1cnccn1 (configuration not stated),-4,7,2,5,-4%,-1
COc1ccc(/C=C/C(=O)c2ccccc2)cc1Cn1nnc2ccccc21,-31*,-2,-6,3,-9%,1
CCC(NC(=O)COC(=O)C1CC2CCCC(C1)C2=O)c1ccc(Br)cc1 (configuration not stated),-56*,-6,-11,5,-1%,0
CCN1C(=S)SC(=O)C1=C1C=C(C)OC(C)=C1,6,3,0,1,-1%,1
CN1CCN(CC(O)(c2ccc(Cl)cc2)c2ccc(Cl)cc2)CC1,-30*,-8,-1,24,-5%,2
COc1ccc(S(=O)(=O)NCC2CCCN(Cc3ccccc3C)C2)cc1 (configuration not stated),-30*,-4,-3,3,-4%,-1
Cc1ccc(CS(=O)(=O)CCC(=O)NCc2ccccc2Cl)cc1,-5,-7,-4,43*,-6%,0
Clc1ccc(CNc2ccc(N3CCN(Cc4ccccc4)CC3)cc2)cc1,1,-3,18,5,-7%,1
SMILES,D1 antag,D1 potentiator,TRHR PAM,D1 ag,Glioma ERSR ind,TRHR agonist
CN(C)C(=O)/C(=C\c1ccc(-c2cccc([N+](=O)[O-])c2)o1)NC(=O)c1ccccc1,13,-7,-5,0,-3%,0
CN1CCN(c2ccc(NC(=O)c3ccc(Cl)cc3Cl)cc2)CC1,-44*,-15,18,5,-2%,1
COC(=O)c1c(C)oc2ccc(N(C(=O)c3ccncc3)S(=O)(=O)c3ccc(Br)cc3)cc12,-37*,0,-10,12,-1%,1
Cc1cc(Cl)c(OCCOCCN2CCC(C)CC2)c(Br)c1,7,-14,5,34*,-2%,0
COc1ccc(OCC(=O)Nc2ccc(S(=O)(=O)N3CCN(C)CC3)cc2)cc1,-39*,-6,-3,8,-3%,0
C=CCC1NS(=O)(=O)OC2CCCC12 (configuration not stated),-15,1,37*,3,-4%,0
CCN1CCN(C(c2cccs2)C(C)NC(=O)c2cccnc2)CC1 (configuration not stated),1,-5,-3,2,-2%,0
CCOC(=O)C(C(=O)N(C)C)c1ncc(C(F)(F)F)cc1Cl (configuration not stated),-46*,3,14,0,-2%,0
O=C(NCc1ccc(Cl)cc1)c1ccc(-c2ccccc2C(F)(F)F)o1,-39*,-3,0,33*,-4%,0
CC(C)C(=O)Nc1cccc(NC(=O)c2cccc(Br)c2)c1,-32*,-11,-4,5,1%,0
O=C1c2ccccc2NC(c2ccccc2)N1c1ccc(O)cc1 (configuration not stated),-10,-1,-7,1,-2%,-1
COc1ccc(OC)c2c1CCC2=O,-65*,-8,7,0,-5%,-1
COc1ccc(S(=O)(=O)N2CCOCC2)cc1NC(=O)c1ccc(SC)cc1OC,x,x,x,x,-1%,x
O=C(Nc1ccc2c(c1)OCO2)c1ccc2c(c1)OCO2,5,-2,2,0,-11%,-1
O=C(OCCN1C(=O)c2ccccc2C1=O)c1cnccn1,0,-1,3,2,0%,0
O=C(/C=C/c1ccccc1)N1CCC[C@H]1CO,13,-4,2,-1,0%,0
O=C(CCCCCn1c(=O)[nH]c2ccccc2c1=O)NCCCN1CCN(c2ccccc2F)CC1,-91*,-3,-2,1,-10%,-1
O=C(COC(=O)/C=C/c1ccc(C(F)(F)F)cc1)NC1CCCC1,-49*,-8,-5,5,2%,0
O=C(c1cccc(F)c1)N1CCCN(C(=O)c2cccc(F)c2)CC1,-81*,-5,6,1,-4%,0
Cc1cccc(OCc2cc(=O)n3c4c(sc3n2)CCCC4)c1C,-28,-3,-2,3,-3%,0
Cc1ccc(S(=O)(=O)N(CC(=O)N2CCOCC2)c2ccccc2F)cc1,-2,-4,-10,-4,-3%,0
O=C(Nc1cccnc1)c1ccc(-c2cc(Cl)ccc2Cl)o1,10,-3,2,1,-2%,0
O=C1c2ccccc2S(=O)(=O)c2cc(C(=O)N3CCN(c4ccccc4)CC3)ccc21,x,x,x,x,-2%,x
COc1ccccc1OCCC(=O)OCC(=O)Nc1ccc(S(=O)(=O)N2CCOCC2)cc1,10,0,-3,1,0%,1
Cc1ccc(/C=C2/Sc3ccc(C(=O)N4CCN(c5ccccn5)CC4)cc3NC2=O)cc1,-46*,-4,2,4,-4%,0

# Assay outcomes (PubChem BioAssay)
